Compound activity as filed in PubChem.
FMDV inh = antivirals against foot and mouth disease virus; Potency, µM (titrated, usually from 57.9 µM), inactives show at the top dose activity change, negative = inhibition, usual class: inhibitors; 410,000 compounds, 1.2% hits; FMDV antiviral cell-based qHTS; calls by dose curve; tested in HEK293T cells; also: read-out not given here; potency is read from the fitted curve at half-maximal effect; nearly all actives have a fitted effect of over 45% in size
HCMV inh = blocks human cytomegalovirus replication; HFF cells, HCMV-luciferase reporter, 72 h; hits give low values; activity change, negative = inhibition, % at 57.5 µM; 410,000 compounds, 4.5% hits; AID 1259415; in the data active = activity change below about -60%; inconclusive = no clear call, values can overlap the other calls; inactive = above about -39%
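Steps: HFFs plated, 16 h 37C; compounds added; HCMV-luciferase added to MOI 1 PFU/cell; 72 h 37C; OneGlo reagent, 5 min room temperature; luminescence read, normalized to controls.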
Lassa entry inh = Lassa virus entry inhibition. AID 540256. Lassa virus pseudotype entry inhibition, cell reporter. 300,000 compounds, 1.2% hits. Potency, µM (highest dose often 37.9 µM), for the others: at the highest dose activity change, negative = inhibition, usual class: inhibitors; calls by dose curve; tested in HEK293 cells; also: potency is read from the fitted curve at half-maximal effect; nearly all actives have a fitted effect of over 50% in size
MARV entry inh = blocks Marburg virus binding to or entry into cells; AID 540276; Marburg virus pseudotyped entry inhibition, cell reporter; Potency, µM (top dose mostly 37.8 µM), inactives show top-dose activity change, negative = inhibition, usual class: inhibitors; 300,000 compounds, 1.8% hits; calls by dose curve; tested in HEK293 cells; also: potency is read from the fitted curve at half-maximal effect
Vaccinia mCherry = vaccinia inhibition (mCherry reporter). Vaccinia virus mCherry reporter infection, fluorescence. Potency, µM (series often up to 36.5 µM), without a hit: at the highest dose activity change, negative = inhibition, most hits filed as inhibitors. 310,000 compounds, 0.63% hits. AID 720579; calls by dose curve; tested in A549 cells; also: potency is read from the fitted curve at half-maximal effect; nearly all actives have a fitted effect of over 35% in size
VACV Venus inh = inhibitors of vaccinia virus (Venus reporter); AID 720580; Vaccinia virus Venus reporter expression, fluorescence; 330,000 compounds, 0.46% hits; Potency, µM (titrated, usually from 36.5 µM), for inactives: at the highest dose activity change, negative = inhibition, hits mostly inhibitors; calls by dose curve; tested in A549 cells; also: potency is read from the fitted curve at half-maximal effect; nearly all actives have a fitted effect of over 30% in size
The depositor's hits bear a star; i = inactive; ? = inconclusive; . = no result given; [ ] = remark or other dose. Compounds with a hit are over-represented: about 6.5% of the library has one in this group of screens. % is scaled to controls: 0 for no effect and ±100 for the full control effect.

SMILES	FMDV inh	HCMV inh	Lassa entry inh	MARV entry inh	Vaccinia mCherry	VACV Venus inh
COc1ccc(-n2cnc3sc(-c4ccccc4)cc3c2=O)cc1	.	-87*	?	?	-27%	-24%
O=C(CSC1=NCCS1)Nc1nc2ccccc2s1	1%	-68*	8%	-14%	?	?
COc1ccccc1-c1cc(C(F)(F)F)nc(S(=O)(=O)CCCC(=O)NC(C)C)n1	8.9µM*	-22	?	?	-8%	-10%
CN(CCc1ccccn1)Cc1ccc(Cl)cc1	-7%	33	3%	17%	.	.
Cc1cc(C)cc(-n2c(SCC(=O)Nc3cccc(F)c3)nc3c([nH]c4ccccc43)c2=O)c1	?	8	5%[46.1 µM]	.	4%	6%
COc1ccc(CNC(=O)CSc2ncc3c(n2)-c2ccc(Cl)cc2N(Cc2ccccc2)S3(=O)=O)cc1	-21%	15	-4%[46.1 µM]	.	-20%	-22%
Cc1ccc2sc(N(CCCN(C)C)C(=O)CCS(=O)(=O)c3ccccc3)nc2c1C	32µM*	0	.	.	.	.
COc1ccc2cc(-c3cn4c(n3)sc3cc(F)ccc34)c(=O)oc2c1	-5%	-8	-6%[46.1 µM]	.	-9%	-1%
Cc1ccc(-c2csc3nc[nH]c(=S)c23)cc1	-28%	?	-2%	-29%	-10%	-27%
COc1cc(/C=C2\SC(=S)N(CCC(=O)N3CCN(C)CC3)C2=O)cc(OC)c1OC	-24%	3	-29%[46.1 µM]	?	-20%	19%
Cc1cc(C)c(S(=O)(=O)Nc2ccc(C(N)=O)cc2)c(C)c1	10%	-84*	-14%	9%[46.1 µM]	-14%	-11%
CCC(CC)C(=O)c1c[nH]c(C(=O)NCc2cccs2)c1	12%	5	2.5µM*	-13%[46.1 µM]	i	-7%
O=C(Nc1ccc(N2CCOCC2)cc1)c1cccc(S(=O)(=O)N2CCCCC2)c1	?	-21	11%	7%	-21%	-15%
CC(=O)O[C@@H]1C[C@H]2C(C)(C)C(=O)C=C[C@]2(C)[C@H]2CC[C@@]3(C)[C@H](c4ccoc4)OC(=O)[C@H]4O[C@]43[C@@]21C	16µM*	-79*	18µM*	?	7.9µM*	?
CC(C)(C)C(=O)Nc1sc2c(c1-c1nc3ccccc3[nH]1)CCCC2	-6%	-107*	4%	?	.	.
Cc1cccc(Cc2cnc(NC(=O)C3Cc4ccc(C)cc4C(=O)O3)s2)c1 (configuration not stated)	-15%	6	-1%[46.1 µM]	0%[46.1 µM]	5%	0%
Clc1cccc(Cl)c1CNc1ccc(N2CCCC2)cc1	-9%	-77*	4%	?	-6%	10%
O=C(CCl)N(C1CCCC1)C1CCS(=O)(=O)C1 (configuration not stated)	-17%	-83*	?	?	?	?
N#CC1=C(N)Oc2cc(N)ccc2C1c1cccnc1 (configuration not stated)	-21%	4	-1%	16µM*	-19%	-26%
COc1ccc(NC(=S)N2CCCC(c3nc4ccc(C)cc4[nH]3)C2)c(OC)c1 (configuration not stated)	-5%	-87*	-10%	-9%	.	.
COc1cccc(C(=O)NCC(c2cccnc2)N2CCN(c3ccccc3OC)CC2)c1 (configuration not stated)	35µM*	.	.	.	-20%	-24%
CCNc1nc(-c2sc(NC(=O)C(C)(C)C)nc2C)c(-n2cc(-c3ccccc3)nn2)s1	?	-70*	.	.	?	?
C#CCN(Cc1nc(N2CCOCC2)c2ccc(Cl)cc2n1)Cc1ccco1	-7%	.	.	.	-8%	6%
CC(C)NS(=O)(=O)c1ccc(OCC(=O)N2CCCC2)cc1	.	27	4%	9%	i	2%
CCCCCCCCCCCCCCC[C@@H](O)[C@H](CO)NC(C)=O	-10%[6.7 µM]	.	.	.	-16%[3.33 µM]	-13%[3.33 µM]
SMILES	FMDV inh	HCMV inh	Lassa entry inh	MARV entry inh	Vaccinia mCherry	VACV Venus inh
CC(C)Cc1nc2cc(NS(=O)(=O)N(C)C)cc(C(=O)N3CCc4sccc4C3)c2n1C	36%	.	.	.	0%	-7%
CCC1CN(C(=O)N2CCC(C(=O)NCCN(CC)CC)CC2)c2ccccc2O1 (configuration not stated)	-6%	-11	-31%[46.1 µM]	.	1%	-5%
CC(=O)Nc1ccc2[nH]c3ccccc3c2c1	.	-3	22%	26%	-16%	-9%
COc1ccc(OC)c(C(=O)Nc2c(O)ccc3ccccc23)c1	19%	31	?	6%	13µM*	?
COc1ccc(/C=N/c2oc(-c3ccccc3)cc2C#N)cc1OC	-6%	-103*	13%	?	.	4%
Cc1ccc(NC(=O)CCC(=O)N/N=C/c2ccccc2O)cc1	15%	3	.	.	.	.
Cc1ccc(CNC(=O)c2ccc3c(c2)N(Cc2cccc(Cl)c2)C(=O)CS3)cc1	-10%	-7	-21%[46.1 µM]	?	-16%	-9%
COC(=O)[C@@H]1[C@@H](CO)[C@@H]2Cn3c(ccc(Br)c3=O)[C@H]1N2C(=O)CN(C)C	.	19	.	.	.	.
Cn1cc([N+](=O)[O-])c(C(=O)Nc2ccc3nc(-c4ccccc4)[nH]c3c2)n1	17%	-83*	5%	?	?	?
COc1ccc(/C=C/CN2CCCC(C(=O)c3ccc(OC)c(F)c3)C2)cc1 (configuration not stated)	?	-19	.	10µM*	-20%	-4%
CCCCN1C(=O)N(c2ccc(Br)cc2)C(=O)C1c1nnnn1-c1c(C)cccc1Cl (configuration not stated)	.	-13	.	.	.	.
CO/C=C\C=C/c1nnn(-c2ccc(Cl)cc2)n1	6%	-64*	-10%[46.1 µM]	?	-3%	1%
CC(C)c1ccc(NC(=O)CN2C(=O)COc3ccc(S(=O)(=O)N4CCCCCC4)cc32)cc1	-11%	12	?	.	-22%	-11%
Oc1ccc(N=Nc2n[nH]c(-c3ccc(Cl)cc3)n2)cc1	56%	-95*	.	2%	.	.
Cc1[nH]c2ccccc2c1C(=O)CSc1nc2cc(S(=O)(=O)N3CCCCC3)ccc2o1	-27%	-39	?	7.3µM*	.	.
Cc1ccc2c(c1)NC(=O)CC(c1ccccc1)=N2	11%	?	24%	-27%	-12%	-8%
CCOC(=O)NN=C1C[C@@H](O)[C@@H](O)[C@@H]2[C@H]3C(=O)N(CC)C(=O)[C@@H]3CC[C@@H]12	.	.	?	8%[14.2 µM]	.	.
CC(C)c1cc(/C=C(\C#N)C(=O)NCCCc2ccccc2)cc(C(C)C)c1O	?	.	.	.	-12%	-29%
